# In publication PMC7862700, “An all-to-all approach to the identification of sequence-specific readers for epigenetic DNA modifications on cytosine”:
# Key:
# Test in all cases: DAPPL (digital affinity profiling via proximity ligation, sequencing); 10 mM Tris-HCl pH 7.5, 50 mM NaCl, 1 mM DTT, 4% glycerol, room temperature, 30 min; GST-TFs on glutathione beads, 16-mer random dsDNA library, 0.1% formaldehyde crosslink after washing; high values mean tight binding
# [1] = target: T1, FLI1 (Homo sapiens, UniProt Q01543 1-452); conditions: protein: recombinant; tags: N-terminal GST; dsDNA, one strand shown
# T1 sequence: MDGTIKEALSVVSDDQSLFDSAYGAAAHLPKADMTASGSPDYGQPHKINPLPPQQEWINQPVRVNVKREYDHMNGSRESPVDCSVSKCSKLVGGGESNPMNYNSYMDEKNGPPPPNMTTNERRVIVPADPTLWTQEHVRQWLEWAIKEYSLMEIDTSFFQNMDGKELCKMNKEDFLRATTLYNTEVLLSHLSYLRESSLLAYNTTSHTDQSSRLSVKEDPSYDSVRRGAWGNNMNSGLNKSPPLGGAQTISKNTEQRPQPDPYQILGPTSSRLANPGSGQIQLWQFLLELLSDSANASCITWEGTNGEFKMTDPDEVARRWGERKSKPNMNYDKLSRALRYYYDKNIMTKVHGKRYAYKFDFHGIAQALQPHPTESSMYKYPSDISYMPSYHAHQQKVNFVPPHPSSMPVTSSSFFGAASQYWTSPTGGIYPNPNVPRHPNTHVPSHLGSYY
# Outline: (§1)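 Each value of binding signal is a hexamer's read frequency for a factor divided by the same hexamer's frequency in the tag-only sample. Barcoded, bead-captured GST fusions of human transcription factors made in yeast were pooled with that sample and incubated with 200 nmole of a random double-stranded 16-mer DNA library in Tris/NaCl/DTT/glycerol buffer at room temperature for 30 min. Washing, 0.1% formaldehyde crosslinking, proximity ligation, PCR and Illumina NextSeq500 sequencing followed.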
# [2] = target: T2, ELK1 (Homo sapiens, UniProt P19419 1-428); conditions: protein: recombinant; tags: N-terminal GST; dsDNA, one strand shown
# T2 sequence: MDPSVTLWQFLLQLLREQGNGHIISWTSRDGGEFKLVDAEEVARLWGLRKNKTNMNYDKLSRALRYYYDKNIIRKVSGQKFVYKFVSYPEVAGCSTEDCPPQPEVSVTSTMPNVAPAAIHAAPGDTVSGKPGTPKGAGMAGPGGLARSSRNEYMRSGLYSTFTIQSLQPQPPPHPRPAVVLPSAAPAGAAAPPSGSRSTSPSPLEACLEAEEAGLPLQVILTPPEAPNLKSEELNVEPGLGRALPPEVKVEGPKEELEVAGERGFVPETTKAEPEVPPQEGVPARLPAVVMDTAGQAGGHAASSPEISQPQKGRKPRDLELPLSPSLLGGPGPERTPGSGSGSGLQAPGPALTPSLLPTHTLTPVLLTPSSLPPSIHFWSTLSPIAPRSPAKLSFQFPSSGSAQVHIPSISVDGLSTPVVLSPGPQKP
# Outline: as §1
# [3] = target: T3, GABPA (Homo sapiens, UniProt Q06546 1-454); conditions: protein: recombinant; tags: N-terminal GST; dsDNA, one strand shown
# T3 sequence: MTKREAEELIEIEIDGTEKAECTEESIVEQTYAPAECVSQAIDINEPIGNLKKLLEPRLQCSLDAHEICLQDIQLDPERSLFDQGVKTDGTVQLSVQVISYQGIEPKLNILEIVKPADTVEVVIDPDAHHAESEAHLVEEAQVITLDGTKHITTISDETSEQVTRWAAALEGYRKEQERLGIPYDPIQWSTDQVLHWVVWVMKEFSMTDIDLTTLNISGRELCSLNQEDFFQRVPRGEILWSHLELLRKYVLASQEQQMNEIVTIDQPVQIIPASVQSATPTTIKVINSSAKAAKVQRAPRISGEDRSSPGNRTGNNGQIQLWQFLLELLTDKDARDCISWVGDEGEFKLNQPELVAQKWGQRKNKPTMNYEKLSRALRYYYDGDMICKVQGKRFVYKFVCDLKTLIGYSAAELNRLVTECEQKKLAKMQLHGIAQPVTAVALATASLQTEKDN
# Outline: as §1
# [4] = target: T4, ERG (Homo sapiens, UniProt P11308 1-479); conditions: protein: recombinant; tags: N-terminal GST; dsDNA, one strand shown
# T4 sequence: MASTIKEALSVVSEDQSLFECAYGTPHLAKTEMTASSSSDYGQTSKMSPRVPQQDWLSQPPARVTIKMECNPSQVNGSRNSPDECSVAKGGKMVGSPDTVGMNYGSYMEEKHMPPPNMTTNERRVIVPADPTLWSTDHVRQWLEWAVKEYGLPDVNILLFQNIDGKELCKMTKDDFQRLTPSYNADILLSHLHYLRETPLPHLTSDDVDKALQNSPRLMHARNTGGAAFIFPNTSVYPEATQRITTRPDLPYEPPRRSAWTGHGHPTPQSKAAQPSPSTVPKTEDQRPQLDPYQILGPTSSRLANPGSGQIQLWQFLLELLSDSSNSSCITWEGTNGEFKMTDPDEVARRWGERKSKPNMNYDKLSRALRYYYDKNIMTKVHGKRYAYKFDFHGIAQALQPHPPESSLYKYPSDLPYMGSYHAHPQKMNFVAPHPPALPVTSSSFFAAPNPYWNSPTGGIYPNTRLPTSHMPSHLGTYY
# Outline: as §1
# [5] = target: ELF1 (Homo sapiens, UniProt P32519 1-619); conditions: protein: recombinant; tags: N-terminal GST; dsDNA, one strand shown
# Chain of ELF1 (P32519 whole entry): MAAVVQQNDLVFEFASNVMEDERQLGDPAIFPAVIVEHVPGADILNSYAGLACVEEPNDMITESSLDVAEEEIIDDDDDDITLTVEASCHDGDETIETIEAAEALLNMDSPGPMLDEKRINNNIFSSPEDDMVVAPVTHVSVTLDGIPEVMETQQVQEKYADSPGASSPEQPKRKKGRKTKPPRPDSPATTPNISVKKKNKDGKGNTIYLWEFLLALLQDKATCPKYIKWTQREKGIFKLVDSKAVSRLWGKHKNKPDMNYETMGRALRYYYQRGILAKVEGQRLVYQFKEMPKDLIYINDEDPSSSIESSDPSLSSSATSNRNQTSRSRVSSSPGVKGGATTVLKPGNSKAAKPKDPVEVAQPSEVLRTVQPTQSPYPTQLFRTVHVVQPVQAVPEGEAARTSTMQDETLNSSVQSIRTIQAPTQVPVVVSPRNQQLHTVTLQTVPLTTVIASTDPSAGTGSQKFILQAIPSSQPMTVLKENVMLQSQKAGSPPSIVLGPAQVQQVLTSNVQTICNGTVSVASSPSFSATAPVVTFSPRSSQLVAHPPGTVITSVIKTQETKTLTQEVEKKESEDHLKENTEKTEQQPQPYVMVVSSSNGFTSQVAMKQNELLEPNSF
# Outline: as §1
# [6] = target: T5, EHF (Homo sapiens, UniProt Q9NZC4 1-300); conditions: protein: recombinant; tags: N-terminal GST; dsDNA, one strand shown
# T5 sequence: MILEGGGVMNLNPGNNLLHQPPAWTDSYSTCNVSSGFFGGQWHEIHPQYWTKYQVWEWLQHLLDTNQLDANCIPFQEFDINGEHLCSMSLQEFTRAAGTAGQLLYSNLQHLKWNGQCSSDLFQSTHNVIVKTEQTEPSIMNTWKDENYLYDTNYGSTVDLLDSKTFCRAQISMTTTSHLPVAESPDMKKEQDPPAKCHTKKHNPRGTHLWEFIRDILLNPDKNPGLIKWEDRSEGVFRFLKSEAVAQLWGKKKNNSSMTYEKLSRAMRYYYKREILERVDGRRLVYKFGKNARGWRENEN
# Outline: as §1
# [7] = target: SPI1 (Homo sapiens, UniProt P17947 1-270); conditions: protein: recombinant; tags: N-terminal GST; dsDNA, one strand shown
# Outline: as §1
# [8] = target: SPIB (Homo sapiens, UniProt Q01892 1-262); conditions: protein: recombinant; tags: N-terminal GST; dsDNA, one strand shown
# Chain of SPIB (Q01892 whole entry): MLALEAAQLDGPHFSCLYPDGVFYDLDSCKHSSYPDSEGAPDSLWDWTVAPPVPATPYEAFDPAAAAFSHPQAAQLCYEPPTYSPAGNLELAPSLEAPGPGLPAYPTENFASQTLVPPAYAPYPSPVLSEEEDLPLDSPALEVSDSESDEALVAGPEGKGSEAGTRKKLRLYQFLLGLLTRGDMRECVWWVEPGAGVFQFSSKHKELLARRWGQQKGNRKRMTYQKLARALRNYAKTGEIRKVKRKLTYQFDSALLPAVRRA
# Outline: as §1
# [9] = target: T6, ELK3 (Homo sapiens, UniProt P41970 1-407); conditions: protein: recombinant; tags: N-terminal GST; dsDNA, one strand shown
# T6 sequence: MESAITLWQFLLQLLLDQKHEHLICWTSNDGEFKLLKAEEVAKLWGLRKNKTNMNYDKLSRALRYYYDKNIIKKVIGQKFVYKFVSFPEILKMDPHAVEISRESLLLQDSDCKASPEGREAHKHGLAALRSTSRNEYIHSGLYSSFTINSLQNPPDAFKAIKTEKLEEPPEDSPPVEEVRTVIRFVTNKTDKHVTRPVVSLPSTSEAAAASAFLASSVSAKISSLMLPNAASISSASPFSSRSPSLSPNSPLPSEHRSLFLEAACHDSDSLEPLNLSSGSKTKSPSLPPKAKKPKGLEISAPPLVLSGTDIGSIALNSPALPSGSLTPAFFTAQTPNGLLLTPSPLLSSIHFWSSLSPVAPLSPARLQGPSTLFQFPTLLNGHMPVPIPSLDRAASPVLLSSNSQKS
# Outline: as §1
# [10] = target: T7, FEV (Homo sapiens, UniProt Q99581 1-238); conditions: protein: recombinant; tags: N-terminal GST; dsDNA, one strand shown
# T7 sequence: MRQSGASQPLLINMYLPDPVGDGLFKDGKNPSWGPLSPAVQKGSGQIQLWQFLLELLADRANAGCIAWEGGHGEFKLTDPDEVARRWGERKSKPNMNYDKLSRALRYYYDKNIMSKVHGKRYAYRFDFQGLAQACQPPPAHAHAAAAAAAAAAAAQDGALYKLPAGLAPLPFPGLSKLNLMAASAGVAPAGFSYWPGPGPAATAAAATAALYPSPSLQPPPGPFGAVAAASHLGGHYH
# Outline: as §1
# [11] = target: ETV5 (Homo sapiens, UniProt P41161 1-510); conditions: protein: recombinant; tags: N-terminal GST; dsDNA, one strand shown
# Chain of ETV5 (P41161 whole entry): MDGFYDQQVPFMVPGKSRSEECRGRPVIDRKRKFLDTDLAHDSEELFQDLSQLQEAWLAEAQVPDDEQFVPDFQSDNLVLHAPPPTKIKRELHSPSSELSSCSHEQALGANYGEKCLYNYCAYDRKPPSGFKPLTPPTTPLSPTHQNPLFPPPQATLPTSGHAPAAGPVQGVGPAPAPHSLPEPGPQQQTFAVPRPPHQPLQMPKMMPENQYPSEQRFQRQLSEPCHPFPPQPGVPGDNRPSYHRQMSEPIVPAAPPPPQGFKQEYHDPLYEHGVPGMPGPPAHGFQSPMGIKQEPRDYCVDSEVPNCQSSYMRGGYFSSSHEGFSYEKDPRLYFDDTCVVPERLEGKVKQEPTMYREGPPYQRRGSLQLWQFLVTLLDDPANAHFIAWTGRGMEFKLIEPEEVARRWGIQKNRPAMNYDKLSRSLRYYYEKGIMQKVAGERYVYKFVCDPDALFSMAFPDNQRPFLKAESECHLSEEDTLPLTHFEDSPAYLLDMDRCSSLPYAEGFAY
# Outline: as §1
# [12] = target: HSF1 (Homo sapiens, UniProt Q00613 1-529); conditions: protein: recombinant; tags: N-terminal GST; chain copies: 3; dsDNA, one strand shown
# Chain of HSF1 (Q00613 whole entry): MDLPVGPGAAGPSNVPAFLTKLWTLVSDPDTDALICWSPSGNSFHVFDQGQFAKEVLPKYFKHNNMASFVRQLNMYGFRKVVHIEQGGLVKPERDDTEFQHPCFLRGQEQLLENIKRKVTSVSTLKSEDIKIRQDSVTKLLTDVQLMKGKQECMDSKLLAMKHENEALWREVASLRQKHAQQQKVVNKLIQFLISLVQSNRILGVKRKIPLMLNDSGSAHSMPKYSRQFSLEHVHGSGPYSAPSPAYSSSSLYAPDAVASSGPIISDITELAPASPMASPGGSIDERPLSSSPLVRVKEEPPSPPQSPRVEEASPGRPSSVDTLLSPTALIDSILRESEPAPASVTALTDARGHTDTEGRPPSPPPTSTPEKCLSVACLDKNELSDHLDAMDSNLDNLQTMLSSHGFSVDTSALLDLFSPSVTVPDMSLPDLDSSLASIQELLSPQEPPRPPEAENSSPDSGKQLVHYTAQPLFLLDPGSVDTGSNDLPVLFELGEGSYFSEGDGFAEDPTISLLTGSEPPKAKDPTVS
# Outline: as §1
# [13] = target: T8, SPIC (Homo sapiens, UniProt Q8N5J4 1-248); conditions: protein: recombinant; tags: N-terminal GST; dsDNA, one strand shown
# T8 sequence: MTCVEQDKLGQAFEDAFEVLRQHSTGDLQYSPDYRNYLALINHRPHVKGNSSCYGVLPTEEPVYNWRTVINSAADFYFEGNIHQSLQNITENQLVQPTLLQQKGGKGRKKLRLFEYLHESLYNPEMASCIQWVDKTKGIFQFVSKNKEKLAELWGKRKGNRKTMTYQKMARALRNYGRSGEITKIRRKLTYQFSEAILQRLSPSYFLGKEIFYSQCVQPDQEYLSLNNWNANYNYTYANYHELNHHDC
# Outline: as §1
# [14] = target: ELF4 (Homo sapiens, UniProt Q99607 1-663); conditions: protein: recombinant; tags: N-terminal GST; dsDNA, one strand shown
# Chain of ELF4 (Q99607 whole entry): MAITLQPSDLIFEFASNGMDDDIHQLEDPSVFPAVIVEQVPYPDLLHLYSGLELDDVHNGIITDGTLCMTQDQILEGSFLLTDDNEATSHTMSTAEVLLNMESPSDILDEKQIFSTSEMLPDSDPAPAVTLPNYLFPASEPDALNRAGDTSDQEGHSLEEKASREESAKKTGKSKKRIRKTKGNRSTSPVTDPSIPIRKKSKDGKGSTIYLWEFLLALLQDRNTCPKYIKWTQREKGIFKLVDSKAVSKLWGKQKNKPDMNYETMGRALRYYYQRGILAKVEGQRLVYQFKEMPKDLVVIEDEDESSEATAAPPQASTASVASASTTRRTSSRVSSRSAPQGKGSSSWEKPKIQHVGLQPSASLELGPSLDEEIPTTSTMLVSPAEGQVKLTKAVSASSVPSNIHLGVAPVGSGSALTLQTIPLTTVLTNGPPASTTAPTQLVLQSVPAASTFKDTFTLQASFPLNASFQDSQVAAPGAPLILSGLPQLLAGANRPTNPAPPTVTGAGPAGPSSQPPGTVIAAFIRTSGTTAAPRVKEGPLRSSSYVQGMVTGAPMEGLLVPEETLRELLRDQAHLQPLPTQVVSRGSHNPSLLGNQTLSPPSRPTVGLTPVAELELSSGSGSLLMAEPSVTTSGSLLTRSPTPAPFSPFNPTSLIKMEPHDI
# Outline: as §1
# [15] = target: T9, ELK4 (Homo sapiens, UniProt P28324-2 1-405); conditions: protein: recombinant; tags: N-terminal GST; dsDNA, one strand shown
# T9 sequence: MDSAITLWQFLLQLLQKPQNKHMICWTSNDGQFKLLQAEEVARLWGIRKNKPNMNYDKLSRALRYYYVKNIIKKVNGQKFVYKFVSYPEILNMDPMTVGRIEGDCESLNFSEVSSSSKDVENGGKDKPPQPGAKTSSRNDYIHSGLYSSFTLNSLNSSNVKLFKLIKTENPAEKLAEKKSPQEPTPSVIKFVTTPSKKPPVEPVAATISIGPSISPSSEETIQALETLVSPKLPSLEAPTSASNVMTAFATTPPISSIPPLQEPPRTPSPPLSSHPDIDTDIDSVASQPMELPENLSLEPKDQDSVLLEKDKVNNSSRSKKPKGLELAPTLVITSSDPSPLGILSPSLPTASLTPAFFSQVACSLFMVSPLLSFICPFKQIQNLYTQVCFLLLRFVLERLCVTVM
# Outline: as §1
# [16] = target: T10, ETV2 (Homo sapiens, UniProt O00321 1-342); conditions: protein: recombinant; tags: N-terminal GST; dsDNA, one strand shown
# T10 sequence: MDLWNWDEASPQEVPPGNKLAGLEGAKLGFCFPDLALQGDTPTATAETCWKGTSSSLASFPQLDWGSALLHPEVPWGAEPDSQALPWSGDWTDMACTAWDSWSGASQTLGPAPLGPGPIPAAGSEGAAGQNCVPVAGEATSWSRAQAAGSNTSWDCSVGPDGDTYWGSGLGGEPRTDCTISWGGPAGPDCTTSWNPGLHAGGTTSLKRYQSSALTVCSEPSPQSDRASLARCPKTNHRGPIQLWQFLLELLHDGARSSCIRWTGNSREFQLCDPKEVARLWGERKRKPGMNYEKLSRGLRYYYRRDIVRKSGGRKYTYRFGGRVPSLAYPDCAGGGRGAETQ
# Outline: as §1
# [17] = target: T11, ELF3 (Homo sapiens, UniProt P78545 1-371); conditions: protein: recombinant; tags: N-terminal GST; dsDNA, one strand shown
# T11 sequence: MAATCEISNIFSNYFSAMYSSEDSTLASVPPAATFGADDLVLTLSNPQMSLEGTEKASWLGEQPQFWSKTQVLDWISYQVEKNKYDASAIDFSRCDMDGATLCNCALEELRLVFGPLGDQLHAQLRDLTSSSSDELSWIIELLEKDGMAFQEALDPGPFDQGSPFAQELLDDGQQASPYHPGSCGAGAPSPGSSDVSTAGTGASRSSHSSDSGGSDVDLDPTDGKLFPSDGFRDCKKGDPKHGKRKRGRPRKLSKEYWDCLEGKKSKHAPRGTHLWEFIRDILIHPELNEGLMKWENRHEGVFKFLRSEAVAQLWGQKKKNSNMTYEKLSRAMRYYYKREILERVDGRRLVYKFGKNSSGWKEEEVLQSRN
# Outline: as §1
# [18] = target: CRX (Homo sapiens, UniProt O43186 1-299); conditions: protein: recombinant; tags: N-terminal GST; dsDNA, one strand shown
# Chain of CRX (O43186 whole entry): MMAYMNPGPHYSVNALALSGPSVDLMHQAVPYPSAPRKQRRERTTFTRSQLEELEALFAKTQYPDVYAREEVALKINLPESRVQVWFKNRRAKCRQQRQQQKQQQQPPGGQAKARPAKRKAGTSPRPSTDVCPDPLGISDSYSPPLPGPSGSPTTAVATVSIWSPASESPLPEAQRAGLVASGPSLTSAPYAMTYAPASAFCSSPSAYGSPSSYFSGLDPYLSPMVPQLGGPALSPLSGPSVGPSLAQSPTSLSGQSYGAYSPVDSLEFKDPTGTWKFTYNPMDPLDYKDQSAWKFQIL
# Outline: as §1
# [19] = target: ETV1 (Homo sapiens, UniProt P50549 1-477); conditions: protein: recombinant; tags: N-terminal GST; dsDNA, one strand shown
# Chain of ETV1 (P50549 whole entry): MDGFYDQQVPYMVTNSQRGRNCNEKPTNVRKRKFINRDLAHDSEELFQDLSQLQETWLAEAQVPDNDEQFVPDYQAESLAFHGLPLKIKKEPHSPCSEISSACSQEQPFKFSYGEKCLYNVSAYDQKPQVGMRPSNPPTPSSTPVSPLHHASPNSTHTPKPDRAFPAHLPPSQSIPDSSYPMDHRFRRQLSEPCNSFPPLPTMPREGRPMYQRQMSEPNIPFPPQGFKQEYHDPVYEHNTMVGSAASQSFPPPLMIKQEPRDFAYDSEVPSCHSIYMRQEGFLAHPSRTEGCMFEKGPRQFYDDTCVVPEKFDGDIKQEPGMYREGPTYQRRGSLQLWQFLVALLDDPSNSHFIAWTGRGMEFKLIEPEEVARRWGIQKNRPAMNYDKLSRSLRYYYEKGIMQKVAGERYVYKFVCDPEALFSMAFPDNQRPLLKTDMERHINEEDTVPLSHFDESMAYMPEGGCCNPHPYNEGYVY
# Outline: as §1
sequence,measurement,setting,value
TATTCT,binding signal,[1],"1.45 fold enrichment (6-mer frequency, TF over GST control)"
same,binding signal,[2],"1.28 fold enrichment (6-mer frequency, TF over GST control)"
same,binding signal,[3],"1.43 fold enrichment (6-mer frequency, TF over GST control)"
same,binding signal,[4],"1.31 fold enrichment (6-mer frequency, TF over GST control)"
same,binding signal,[5],"1.33 fold enrichment (6-mer frequency, TF over GST control)"
same,binding signal,[6],"1.39 fold enrichment (6-mer frequency, TF over GST control)"
same,binding signal,[7],"1.31 fold enrichment (6-mer frequency, TF over GST control)"
same,binding signal,[8],"1.19 fold enrichment (6-mer frequency, TF over GST control)"
same,binding signal,[9],"1.33 fold enrichment (6-mer frequency, TF over GST control)"
same,binding signal,[10],"1.27 fold enrichment (6-mer frequency, TF over GST control)"
same,binding signal,[11],"1.33 fold enrichment (6-mer frequency, TF over GST control)"
same,binding signal,[12],"2.77 fold enrichment (6-mer frequency, TF over GST control)"
same,binding signal,[13],"1.28 fold enrichment (6-mer frequency, TF over GST control)"
same,binding signal,[14],"1.38 fold enrichment (6-mer frequency, TF over GST control)"
same,binding signal,[15],"1.37 fold enrichment (6-mer frequency, TF over GST control)"
same,binding signal,[16],"1.29 fold enrichment (6-mer frequency, TF over GST control)"
same,binding signal,[17],"1.38 fold enrichment (6-mer frequency, TF over GST control)"
same,binding signal,[18],"1.9 fold enrichment (6-mer frequency, TF over GST control)"
same,binding signal,[19],"1.4 fold enrichment (6-mer frequency, TF over GST control)"
